Bioassay records from PubChem BioAssay.
An excerpt weighted towards active compounds, which were near 14% of everything screened.
HCMV inh = qHTS Assay for inhibitors of the human cytomegalovirus (HCMV) | activity change, negative = inhibition, % at 57.5 µM | AID 1259415, 2018 | actives 4.5% (n = 410,000) | HFF cells, HCMV-luciferase reporter, 72 h; hits give low values; in the data active = activity change below about -60%; inconclusive = no clear call, values can overlap the other calls; inactive = above about -39%
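HFF cells seeded 16 h at 37C, treated with compounds, infected with luciferase-reporter HCMV at MOI 1 PFU/cell; luciferase read at 72 h post infection, normalized to buffer-only and Salinomycin controls.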
Pf growth 48h = Primary qHTS for delayed death inhibitors of the malarial parasite plastid, 48 hour incubation. AID 504832, 2011. Potency, µM (titrated, usually from 28.7 µM), most hits filed as inhibitors. actives 5.9% (n = 310,000). P. falciparum luciferase growth in erythrocytes, 48 h
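Compounds are pin-transferred into medium, infected erythrocytes (2% hematocrit, 0.1% parasitemia final) are added, and plates sit one parasite generation at 37 C in 5% CO2. Detection reagent is then added and luminescence measured.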
HCV inh = qHTS Assay for Inhibitors of Hepatitis C Virus (HCV); Huh7.5.1 HCVcc-Cre infection, luciferase reporter, 44 h; Potency, µM (titrated, usually from 41.8 µM), usual class: inhibitors; actives 3.4% (n = 340,000); AID 651820, 2012
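Antiviral activity was scored by luciferase reporter output from cells infected with HCVcc-Cre (~0.5 moi) in presence of compound, 44 h infection period, cells seeded 1,000/well 4 h prior.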
Marburg entry inh = qHTS for inhibitors of binding or entry into cells for Marburg Virus. Potency, µM (titrated, usually from 37.8 µM), actives largely listed as inhibitors. Marburg virus pseudotyped entry inhibition, cell reporter. actives 1.8% (n = 300,000); calls by dose curve; tested in HEK293 cells
Pf growth 96h = Primary qHTS for delayed death inhibitors of the malarial parasite plastid, 96 hour incubation | Potency, µM (titrated, usually from 28.7 µM), usual class: inhibitors | P. falciparum luciferase reporter growth, 96 h | actives 6.9% (n = 320,000)
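Erythrocytes infected with luciferase-expressing P. falciparum were dispensed at 2% hematocrit and 0.05% parasitemia (final), then incubated with compounds 96 hours at 37 C in 5% CO2. Luminescence after detection reagent addition reported growth.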
Lassa entry inh = qHTS for Inhibitors of binding or entry into cells for Lassa Virus; Lassa virus pseudotype entry inhibition, cell reporter; Potency, µM (series often up to 37.9 µM), most hits filed as inhibitors; actives 1.2% (n = 300,000); AID 540256, 2011; calls by dose curve; tested in HEK293 cells; note: nearly all actives have a fitted effect of over 50% in size
Numbers stand for hits; i = inactive; ? = inconclusive; nt = not tested or not shown. Unless noted, calls come from the whole dose curve; as a rule, active = well fitted inhibition curve with a large enough effect; inconclusive = small, poorly fitted or top-dose-only effect, or another doubt; inactive = no such curve, though single readings can be large or run the other way.

SMILES	HCMV inh	Pf growth 48h	HCV inh	Marburg entry inh	Pf growth 96h	Lassa entry inh
CCCCOCCCN1CC(=O)N2[C@@H](Cc3c([nH]c4ccccc34)C2(C)C)C1=O	i	?	i	i	9.3µM	?
COc1ccc(CNC(=O)Cn2cnc3c(NCc4ccccc4)ncnc32)cc1	i	nt	i	nt	nt	nt
OCCN1CCN(CC(O)COc2ccc(C34CC5CC(CC(C5)C3)C4)cc2)CC1 (stereo not drawn)	-96	?	13µM	?	12µM	?
Oc1c(C(c2ccccc2)N2CCc3ccccc3C2)sc2ncnn12 (stereo not drawn)	i	?	?	nt	?	nt
CCc1nc2nc(C)cc(Nc3ccc(OC)cc3OC)n2n1	i	nt	nt	?	nt	i
Cc1ccccc1OCC(=O)Nc1ccc2nc(SCc3ccccc3)sc2c1	i	nt	nt	i	nt	i
CC1CCCN(C(=O)CN2CCC(c3nc4ccc(Cl)cc4[nH]3)CC2)C1 (stereo not drawn)	i	?	?	nt	?	nt
N=c1c2c(ncn1Cc1ccco1)Oc1ccc3ccccc3c1C2c1ccccc1 (stereo not drawn)	i	10.4µM	?	9.2µM	?	?
OC(CNCc1ccco1)Cn1c2ccccc2c2ccccc21 (stereo not drawn)	i	2.33µM	?	16.4µM	i	?
COc1cc(OC)c(NC(=O)Cc2ccc(OC)c(S(=O)(=O)N3CCOCC3)c2)cc1Cl	i	?	i	i	?	i
O=C1N=C(N2CCN(c3cccc4ccccc34)CC2)S/C1=C/c1cccs1	i	8.3µM	i	?	9.3µM	i
Cc1cc(C(=O)Nc2ccc(F)cc2)c2ccccc2n1	i	i	i	i	i	i
CC1=NN(C(=O)c2ccccc2C)C(O)(c2ccc(Cl)cc2)C1 (stereo not drawn)	i	i	i	i	10µM	i
CN(C)CCCN(C(=O)c1ccc(S(=O)(=O)N2CCCC2)cc1)c1nc2ccc(Br)cc2s1	i	?	?	10µM	?	?
COc1ccc(-c2c3c(nc4sc5c(=O)[nH]c(C)nc5c24)CCC3)cc1	-88.4	i	i	?	?	i
COc1cccc(C(=O)NCCCNC(=O)c2ccccn2)c1	?	i	i	i	4.7µM	i
Cc1ccc(CCNC(=O)c2cc3c(s2)-c2ccccc2OC3)cc1	-89	nt	nt	i	nt	nt
Cc1cc(C)n2nc(-c3cnn(C)c3C(F)(F)F)c(Cl)c2n1	i	i	?	i	?	i
CN1C(=O)c2ccccc2Sc2ccc(NC(=O)N3CCN(c4cccc(Cl)c4)CC3)cc21	?	nt	nt	11µM	nt	?
CC(=O)c1cn(CCOc2ccccc2C)c2ccccc12	i	3.3µM	0.79µM	nt	i	nt
COC(=O)c1cccc(N(C(=O)c2ccco2)C(C(=O)NC2CCCC2)c2ccc(N3CCOCC3)cc2)c1 (stereo not drawn)	i	10.4µM	i	i	i	i
O=C(Nc1cccc(C(=O)N2CCCC2)c1)C1CCC1	i	nt	0.56µM	nt	nt	nt
O=C(Nc1ccc(-c2nc3cccnc3s2)cc1)c1cccnc1Cl	i	i	6.31µM	?	i	3.55µM
CNC(=O)C1CC(=O)N(Cc2ccccc2)C(=Nc2ccc(OC)cc2)S1 (stereo not drawn)	i	?	i	i	i	i
C[C@@]12C(=O)Nc3cc(Cl)ccc3C(=O)N1[C@H]1c3cc(Br)ccc3OC[C@@H]1[C@@H]2c1ccccc1	-64.3	9.28µM	10µM	nt	9.28µM	nt
N#Cc1c(SCC(=O)N2CCCCC2)nsc1SCC(=O)N1CCCCC1	i	14.7µM	i	i	i	i
O=[N+]([O-])c1ccc(Cl)c(/C=N/N2CCN(Cc3ccc(Cl)cc3)CC2)c1	i	nt	i	i	?	i
CCOc1ccc(OCCCC(=O)N2CCN(S(=O)(=O)c3ccc(Cl)cc3)CC2)cc1	i	i	i	i	i	i
CC(C)C[C@H]1CN([C@@H](Cc2ccc(O)cc2)CN2CCC[C@H]2CN2C(=O)C(=O)NC[C@@H]2Cc2ccccc2)C(=O)C(=O)N1CC1CCCCC1	i	nt	nt	nt	nt	nt
